STK33 inh = STK33 kinase inhibitors, primary screen, biochemical, luminescence, ADP-Glo, MBP substrate; Serine/threonine-protein kinase 33 (Homo sapiens), Q9BYT3; inhibition, % at 12.5 µM; 27,000 tested, 0.44% active; AID 2322, 2010; in the data active = inhibition above about 20%
ID4 SMM = binders of human ID4 protein, primary screen, biochemical, small molecule microarray, single point. Flag-ID4 binding, fluorescence F/B. calls only. 31,000 tested, 1.2% active. AID 624137, 2012; call rule not given here;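 note: a binder raises fluorescence above local background on the spot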
Target sequence (P47928 whole entry, looked up): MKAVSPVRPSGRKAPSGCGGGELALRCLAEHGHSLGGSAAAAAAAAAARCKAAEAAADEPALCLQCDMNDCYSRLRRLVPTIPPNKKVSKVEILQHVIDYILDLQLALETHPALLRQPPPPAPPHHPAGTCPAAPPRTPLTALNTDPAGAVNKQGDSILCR
Starred values were filed as active, the others as inactive; i = inactive; . = not tested or not shown; + = active, no number. An excerpt weighted towards active compounds, which were near 1.1% of everything screened.

SMILES	STK33 inh	ID4 SMM
Cc1c(Cl)cccc1NC(=O)CN(c1ccc2c(c1)OCCO2)S(C)(=O)=O	3.8	i
CC1(C)CC[C@]2(C(=O)O[C@@H]3O[C@H](CO)[C@@H](O)[C@H](O)[C@H]3O)CC[C@]3(C)C(=CCC4[C@@]5(C)CC[C@@H](O[C@@H]6O[C@H](C(=O)O)[C@@H](O[C@@H]7OC[C@@H](O)[C@H](O)[C@H]7O)[C@H](O[C@@H]7OC[C@](O)(CO)[C@H]7O)[C@H]6O)C(C)(C)C5CC[C@]43C)C2C1 (stereo partly specified)	-7.9	.
C[C@H]1CN([C@@H](C)CO)C(=O)c2cc(-c3ccncc3)cnc2O[C@@H]1CN(C)C	.	+
O=C(Cc1ccccc1)NC1CCN(C(=O)c2cccs2)CC1	-0.3	.
CNC[C@H]1OCCCC[C@@H](C)Oc2ccc(NC(=O)Nc3ccc4c(c3)OCO4)cc2C(=O)N([C@@H](C)CO)C[C@H]1C	.	+
COc1ccc(-c2nnc(SCC(=O)Nc3c(F)cc(F)cc3Br)n2C)cc1	2.6	i
COc1cccc(CNc2nc3nc(C)c(Cc4ccccc4)c(=O)n3[nH]2)c1	-0.4	+
O=C(COc1ccc(Br)cc1)Nc1cccc(-c2nc3ncccc3o2)c1	8.6	i
O=[N+]([O-])c1ccc(NCCNC(=S)Nc2ccc(Cl)cc2)nc1	4.5	i
CNC[C@@H]1Oc2ccc(NC(=O)c3ccncc3)cc2CC(=O)N([C@@H](C)CO)C[C@H]1C	.	+
NCCCCCNC(=O)[C@H]1C[C@H]2C(=O)N3CCC[C@H]3C(=O)N2[C@H]1c1cccc(OCCO)c1	-1.9	.
NC(=O)c1c(NC(=O)C2CC(=O)N(c3ccccc3)C2)sc2c1CCCC2 (stereo unspecified)	0.2	+
C[C@H]1CN([C@@H](C)CO)C(=O)Cc2cc(NC(=O)Cc3ccccc3)ccc2O[C@@H]1CN(C)C(=O)Nc1ccc2c(c1)OCO2	-0.6	i
C[C@@H]1CN([C@H](C)CO)C(=O)c2cc(C#CCN(C)C)cnc2O[C@H]1CN(C)C(=O)c1cccnc1	.	+
CN/C(=C/[N+](=O)[O-])NCCSCc1csc(CN(C)C)n1	0.9	+
C[C@@H]1CN([C@@H](C)CO)C(=O)c2cccc(NC(=O)c3nc4ccccc4s3)c2O[C@H]1CN(C)C(=O)Nc1cccc2ccccc12	.	i
Cc1nnc(SCC(=O)Nc2ccc(I)cc2C)s1	-2.3	i
C[C@H](CO)N1C[C@H](C)[C@@H](CN(C)C(=O)Nc2ccccc2)Oc2ccc(NS(C)(=O)=O)cc2C1=O	.	+
Cc1ccc(S(=O)(=O)N2CCN(Cc3ccc(OCCO)cc3)CC2)cc1	-0.7	i
COc1ccc(S(=O)(=O)N2CCN(Cc3cccc(OCCO)c3)CC2)cc1	-1.8	.
O=S(=O)(NC1CCN(Cc2cccc(OCCO)c2)CC1)c1cc(C(F)(F)F)ccc1Cl	.	i
COc1ccc2nc(Nc3nc(CSc4ccc(Cl)cc4)cc(=O)[nH]3)nc(C)c2c1	6.2	i
Cc1cc(C)c2oc(-c3cccc(NC(=O)COc4ccc(Cl)cc4)c3C)nc2c1	2.6	i
C[C@@H]1CN([C@@H](C)CO)C(=O)c2cc(-c3cccc(C(=O)N(C)C)c3)cnc2O[C@@H]1CN(C)C	.	i
COc1ccc(NC(=O)Nc2ccc3c(c2)CC(=O)N([C@@H](C)CO)C[C@H](C)[C@H](CN(C)Cc2ccc4c(c2)OCO4)O3)cc1	4.8	.
SMILES	STK33 inh	ID4 SMM
CC(NC(=O)/C=C/C(=O)O)C(=O)NC(C(=O)NC(Cc1c[nH]c2ccccc12)C(=O)O)C(C)c1c[nH]c2ccccc12 (stereo unspecified)	149.5*	i
Cc1ccc(NC(=O)CSc2nc(-c3cccs3)cc(C(F)(F)F)n2)c([N+](=O)[O-])c1	7.7	i
Cc1cccnc1NCC(O)COc1ccccc1 (stereo unspecified)	1.6	+
CN1CCN(CCn2c(-c3ccc(Br)cc3)cn3c4ccccc4nc23)CC1	-9.6	i
C[C@H]1CN([C@@H](C)CO)C(=O)c2cccc(NC(=O)c3cnccn3)c2O[C@@H]1CN(C)C(=O)Nc1ccccc1	.	+
CCN1CCN(c2oc(COc3ccccc3C)nc2C#N)CC1	.	i
CCOC(=O)c1ccc(NC(=O)CSc2nc(C)cc(C(F)(F)F)n2)cc1	-1.7	i
Cc1ccc(NC(=O)CN(C)S(=O)(=O)c2ccccc2)c(C)c1	1.2	i
CC1(C)O[C@H]2CC(=O)OC[C@@]23[C@H]1CC(=O)[C@@]1(C)C2=CC(=O)O[C@@H](c4ccoc4)[C@]2(C)CC[C@@H]13	-0.7	.
O=C1O[C@H](c2ccccc2)[C@H](c2ccccc2)N2[C@H]1[C@@H](C(=O)N1CCCCCCC1)[C@]1(C(=O)Nc3ccc(C#CC4=CCCCC4)cc31)[C@H]2c1ccccc1OCCO	22.0*	i
c1ccc2[nH]c(SCCCN3CCCCC3)nc2c1	.	+
O=c1cc(-c2ccc(O)cc2)oc2cc(O)cc(O)c12	54.3*	.
COCCOC(=O)N1C(=O)[C@@]2(c3ccccc31)[C@H](c1ccccc1OCCO)N1[C@H](c3ccccc3)[C@H](c3ccccc3)OC(=O)[C@H]1[C@@H]2C(N)=O	7.6	+
C[C@@H]1CN([C@@H](C)CO)C(=O)c2cccc(NC(=O)c3cnccn3)c2O[C@@H]1CN(C)C(=O)Nc1ccccc1	.	i
CNC[C@H]1Oc2ccc(NC(=O)Nc3ccc4c(c3)OCO4)cc2C(=O)N([C@@H](C)CO)C[C@@H]1C	5.1	i
O=C(O)c1cc(O)c2c(c1)C(=O)c1cc(O)cc(O)c1C2=O	4.2	.
C[C@H]1CN([C@@H](C)CO)C(=O)c2cc(C#Cc3ccccn3)cnc2O[C@H]1CN(C)Cc1ccccc1	.	i
CNC[C@@H]1OCCCC[C@H](C)Oc2ccc(NC(=O)Nc3ccc4c(c3)OCO4)cc2C(=O)N([C@H](C)CO)C[C@@H]1C	.	i
Cc1cccc(C(=O)NCc2n[nH]c(=S)n2-c2ccccc2)c1	5.8	+
N#Cc1c(NC(=O)Cn2c(=O)oc3ccccc32)oc(-c2ccccc2)c1-c1ccccc1	0.9	+
CC(=O)NCCCN(CCCCN(CCCNC(=O)/C=C/c1ccc(O)cc1)C(C)=O)C(=O)/C=C/c1ccc(O)cc1	40.5*	i
CC[C@H]1C(=O)CC2C3CCC4C[C@@H](O)[C@]5(O)C[C@]4(CO5)C3CC[C@@]21C (stereo partly specified)	2.0	i
COc1ccc(-c2nc(SCc3cc(Cl)ccc3OC)n[nH]2)cc1	-1.8	i
Cn1c(SCC(=O)Nc2ccc(F)c(Cl)c2)nnc1-c1ccccc1Cl	-3.0	i
C[C@H](CO)N1C[C@H](C)[C@@H](CN(C)Cc2ccccc2)Oc2ccc(NS(C)(=O)=O)cc2C1=O	.	+
SMILES	STK33 inh	ID4 SMM
Cc1ccc(C)c(NC(=O)C(C)N(c2ccc(C)c(C)c2)S(C)(=O)=O)c1 (stereo unspecified)	6.2	i
CNC[C@H]1Oc2ccc(NC(=O)Cc3cn(C)c4ccccc34)cc2CC(=O)N([C@@H](C)CO)C[C@@H]1C	-2.3	i
O=S(=O)(N[C@@H]1CCN(Cc2ccc(OCCO)cc2)C1)c1cccc2cccnc12	2.1	i
O=C1c2ccc(O)cc2C(=O)c2ccc(O)cc21	33.8*	i
CCOC(=O)NCC(Cc1ccc(OCCc2nc(-c3ccccc3)oc2C)cc1)N/C(C)=C/C(=O)c1ccc(C(F)(F)F)cc1 (stereo unspecified)	.	i
C[C@@H]1CN([C@H](C)CO)C(=O)c2cc(NS(C)(=O)=O)ccc2O[C@H]1CN(C)Cc1ccccc1	.	i
O=c1c2ccccc2oc2ccc(O)cc12	17.1	i
O=C1c2cccc(O)c2C(=O)c2c(O)cccc21	27.4*	i
N#Cc1c(NC(=O)Cn2c(=O)oc3ccccc32)sc2c1CCC2	1.4	i
CCOc1ccc(N2C(=O)CC(Sc3nc(O)c(CC)c(=O)[nH]3)C2=O)cc1 (stereo unspecified)	1.1	+
